Laboratory results: PubChem BioAssay (EPA / NIEHS)
Active and inactive are the calls of the source. How the source made its calls: active means hit-call score of the fitted dose curve at least 0.9, where 1 is the maximum; inactive means score below 0.9.

Read-out: Lipoprotein lipase (LPL), LPL (gene 4023)
Test: LTEA_HepaRG_LPL: Life Technologies and Expression Analysis (LTEA) Assay for Lipoprotein lipase (LPL) using HepaRG (AID 2283515)
Conditions: mRNA level, 48 h; actives raise or lower the signal
Outline: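 LPL transcript levels quantified by TaqMan qRT-PCR against three housekeeping genes after 48 h chemical treatment of HepaRG cells. Eight-point half-log series from 100 uM in 0.5% DMSO, tested in duplicate; bidirectional fitting versus vehicle.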

Structure (SMILES)	outcome	AC50
c1ccc2n[nH]nc2c1	inactive	–
Cc1oc2c(NC(=O)c3c(Cl)cccc3Cl)cccc2c1C(C)(C)O	–	14 µM (active)
Cc1cc(F)ccc1-c1cc(N2CC[C@@H](O)[C@H]2CO)ncc1N(C)C(=O)C(C)(C)c1cc(C(F)(F)F)cc(C(F)(F)F)c1	–	48.8 µM (active)
CC(C)(c1cc(Br)c(O)c(Br)c1)c1cc(Br)c(O)c(Br)c1	–	84.5 µM (active)
CN1C(=O)N(c2ccccc2Br)Cc2cnc(Nc3ccc4c(c3)OCC(CO)O4)nc21 (stereo not drawn)	–	31.8 µM (active)
CCOC(=O)O[C@H](C)OC(=O)c1ccc2c(c1)cc(C(=O)NC1CCN(C(C)C)CC1)n2Cc1cc(-c2ccc(Cl)s2)on1	inactive	–
CCCCCCCCOC(=O)c1cc(O)c(O)c(O)c1	inactive	–
CN(C)c1ccc(C(=C2C=CC(=[N+](C)C)C=C2)c2ccc(N(C)C)cc2)cc1	–	36 µM (active)
COc1ccc2cc(S(=O)(=O)N[C@H](CC(=O)N[C@H](Cc3ccc(CN4[C@H](C)CCC[C@@H]4C)cc3)C(=O)N(C)C(C)C)c3ccc4c(c3)OCO4)ccc2c1	–	24.1 µM (active)
CCN(Cc1cccc(S(=O)(=O)O)c1)c1ccc(C(=C2C=CC(=[N+](CC)Cc3cccc(S(=O)(=O)O)c3)C=C2)c2ccccc2S(=O)(=O)[O-])cc1	inactive	–
Oc1ccc2ccccc2c1	inactive	–
Clc1cc(Cl)c2c(c1)N=C1CCCCCN1C2	inactive	–
CC(C)(O)c1ccc(CNC(=O)c2cccnc2Oc2ccc3nonc3c2)cc1	inactive	–
O=C(O)Cn1c(=O)n(Cc2ccc(Br)cc2F)c(=O)c2ccc(Cl)cc21	–	9.92 µM (active)
CC/C(=C(/CC)c1ccc(O)cc1)c1ccc(O)cc1	–	83.9 µM (active)
COc1cc(C(=O)NC2CCN(C)CC2)ccc1Nc1ncc2c(n1)N(C1CCCC1)CC(F)(F)C(=O)N2C	–	14 µM (active)
CCN(CC)C(=O)c1cc(S(=O)(=O)Cc2ccccc2)c(N2CCC(c3ccccc3)CC2)cc1N(CC)CCN(C)C	–	31.6 µM (active)
CC[C@@H]1C[C@H](N(Cc2cc(C(F)(F)F)cc(C(F)(F)F)c2)C(C)=O)c2cc(C(F)(F)F)ccc2N1C(=O)OC(C)C	inactive	–
c1ccc2ccccc2c1	inactive	–

Structure (SMILES)	outcome	AC50
CCCCCCCCCCCO	inactive	–
Cc1ccc(C(C)C)cc1	inactive	–
OC12N=C(c3ccccc3)SC1Cc1cc(Cl)ccc12 (stereo not drawn)	–	1.52 µM (active)
CN(C)C(=O)C1(N2CCCCC2)CCN(CC[C@@]2(c3ccc(Cl)c(Cl)c3)CN(C(=O)c3ccccc3)CCO2)CC1	–	24.8 µM (active)
O=CCCCC=O	inactive	–
NCc1cccc(C2CCN(C(=O)c3ccc(C#Cc4ccccc4F)o3)CC2)c1	inactive	–
COc1cccc([C@H](O)C2CCN(CCc3ccc(F)cc3)CC2)c1OC	–	71.6 µM (active)
CC(C)(C)c1csc(-c2cc3cc(OCc4ccccc4CC(=O)O)ccc3o2)n1	–	81.8 µM (active)
O=c1[nH]sc2ccccc12	inactive	–
O=c1c(-c2ccc(O)cc2)coc2cc(O)cc(O)c12	inactive	–
CCCCCCCC[Si](OCC)(OCC)OCC	inactive	–
CCCCOC(=O)CC(CC(=O)OCCCC)(OC(C)=O)C(=O)OCCCC	inactive	–
CCCCCCCCN(C)CCCCCCCC	inactive	–
CC[C@H](NC(=O)c1cc(F)ccc1NS(=O)(=O)c1cccc2cccnc12)c1ccccc1	inactive	–
CCCCCCCCCCCC[N+](C)(C)C	–	82 µM (active)
O=C1CCC(C2CCCCC2)CC1	inactive	–
O=C1c2ccccc2C(=O)N1CCc1noc(-c2ccc(CN3CCCCCC3)s2)n1	–	20.7 µM (active)
CC1=CC(=O)/C(=C(/C)O)C(=O)O1	inactive	–
CCO[Si](CCCNC(N)=O)(OCC)OCC	inactive	–
